# Source: publication PMC4336329 (PLoS ONE, 2015)
# About 14,000 (4.5%) of roughly 310,000 compounds showed an effect of 50% or more. Effects have a minus sign here. This is one part of a sample in which strong results are shown more often than they occur.
# Target: human ether-à-go-go-related gene (hERG) potassium channel (human, UniProt Q12809)
# Assay: primary screen, population patch clamp on CHO cells stably expressing hERG; higher = less effect of the substance
# 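Further: peak tail current of the secondary pulse compared with the same well before compound.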
# Chain of human ether-à-go-go-related gene (hERG) potassium channel (Q12809 whole entry, looked up): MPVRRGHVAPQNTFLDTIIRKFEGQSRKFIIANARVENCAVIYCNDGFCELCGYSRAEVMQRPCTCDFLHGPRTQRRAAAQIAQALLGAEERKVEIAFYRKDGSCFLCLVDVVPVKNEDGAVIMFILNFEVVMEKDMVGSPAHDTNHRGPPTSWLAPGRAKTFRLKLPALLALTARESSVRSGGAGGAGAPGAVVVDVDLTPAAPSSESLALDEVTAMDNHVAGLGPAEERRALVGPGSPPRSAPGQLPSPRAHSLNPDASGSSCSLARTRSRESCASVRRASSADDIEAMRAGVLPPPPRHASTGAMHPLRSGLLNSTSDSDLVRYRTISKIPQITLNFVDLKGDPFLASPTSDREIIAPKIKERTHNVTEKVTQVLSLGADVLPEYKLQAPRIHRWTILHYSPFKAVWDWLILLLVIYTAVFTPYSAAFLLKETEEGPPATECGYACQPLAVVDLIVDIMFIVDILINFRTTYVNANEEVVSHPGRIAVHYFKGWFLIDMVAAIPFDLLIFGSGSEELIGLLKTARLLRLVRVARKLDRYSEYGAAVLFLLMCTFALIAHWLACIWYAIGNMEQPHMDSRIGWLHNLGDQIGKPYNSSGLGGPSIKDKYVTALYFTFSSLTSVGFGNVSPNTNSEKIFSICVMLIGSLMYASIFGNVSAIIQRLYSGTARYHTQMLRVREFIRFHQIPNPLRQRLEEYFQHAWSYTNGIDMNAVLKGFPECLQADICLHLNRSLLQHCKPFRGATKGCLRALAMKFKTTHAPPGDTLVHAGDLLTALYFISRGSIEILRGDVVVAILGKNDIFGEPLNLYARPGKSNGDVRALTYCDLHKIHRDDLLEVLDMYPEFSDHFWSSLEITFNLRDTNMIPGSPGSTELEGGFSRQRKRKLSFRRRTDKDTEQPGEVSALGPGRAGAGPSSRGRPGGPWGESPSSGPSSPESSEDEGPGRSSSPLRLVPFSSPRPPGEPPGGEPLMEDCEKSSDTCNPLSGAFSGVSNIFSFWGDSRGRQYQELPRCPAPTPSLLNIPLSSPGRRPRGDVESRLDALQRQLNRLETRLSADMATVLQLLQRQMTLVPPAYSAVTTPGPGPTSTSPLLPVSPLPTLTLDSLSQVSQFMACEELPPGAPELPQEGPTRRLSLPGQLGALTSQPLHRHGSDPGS
row,Compound,"hERG current change (%, negative = inhibition) at 10uM"
1,CCC(=O)Nc1ccc(OCc2nc3ccccc3s2)cc1,21.1%
2,Cc1ccc(OCC(=O)NNC(=O)CCc2ccccc2)c(Br)c1,10%
3,Nc1c(Cl)ncnc1N/N=C/c1ccnc2ccccc12,1.91%
4,Cc1ccc(F)cc1NC(=O)N1CCCN(c2ccc(C(F)(F)F)cn2)CC1,-43.3%
5,CCS(=O)(=O)N1CCC(C(=O)OCC(=O)c2ccc(Br)cc2)CC1,3.45%
6,Cc1cc(C(=O)NC2CCN(Cc3ccccc3)CC2)n[nH]1,-19.8%
7,C/C=C/c1ccc(OCCCCOc2ccc(OC)cc2)c(OC)c1,-7.09%
8,O=C(O)c1cnn2c(C(F)F)cc(C3CC3)nc12,3.73%
9,Cc1ccc(Nc2nc(N)nc(CN3CCN(C(=O)c4ccco4)CC3)n2)cc1Cl,-74%
10,O=C(Nc1ccc(F)cc1F)c1cncc(Br)c1,-3.88%
11,Cc1occc1C(=O)NC1CCCN(Cc2ccc(Cl)cc2)C1 (centres unmarked),-38.4%
12,CCN(CC)CCCNC(=O)c1nn(-c2ccc(OC)cc2OC)c(=O)c2ccccc12,-0.745%
13,Cc1ccc(NC(=O)Nc2sc(=S)n(C)c2C)cc1,15.4%
14,Cc1cc(C)cc(NC(=S)NCCCO)c1,-0.803%
15,OC(C#Cc1ccccn1)c1cccs1 (centres unmarked),3.9%
16,COc1ccc(Nc2nc(N3CCCCC3)c3ccccc3n2)cc1,-32.9%
17,O=C(c1ccc(=O)[nH]c1)N1CCN(S(=O)(=O)c2cc(C(F)(F)F)ccc2Cl)CC1,-13.4%
18,O=C(NCCC(=O)N1CCCCC1)c1ccccc1Cl,-14.2%
19,Cl.c1ccc(OCCOCCN2CCc3ccccc3C2)cc1,-42.8%
20,COCCNC(=O)c1cc(-c2ccccc2)n(CC2CC(c3ccc(OC)cc3)=NO2)n1 (centres unmarked),-10.7%
21,Cc1cc2c(c(=O)n1CCN(C)C)C(c1ccncc1)C(C#N)=C(N)O2 (centres unmarked),19.6%
22,COc1cccc(SCc2noc(C(=O)NCCCN3CCOCC3)c2C(=O)NCCCN2CCOCC2)c1,-4.2%

row,Compound,"hERG current change (%, negative = inhibition) at 10uM"
1,C#Cc1ccc(CN2CCCC(C(=O)Nc3ccccc3Oc3cccnc3)C2)cc1 (centres unmarked),-58.5%
2,NC(=O)[C@H]1CC2(CC(c3cccc(NC(=O)[C@H]4CCC(=O)N4)c3)=NO2)CN1C(=O)c1ccccc1C(=O)c1ccccc1 (some centres unmarked),14.7%
3,CSc1ccc(CNCC(O)c2ccccc2)cc1.Cl (centres unmarked),-55%
4,Cc1nnc2ccc(-c3cccc(NC(=O)c4ccco4)c3)nn12,-5.08%
5,CCOc1ccc2nc(N3CCCC(C(=O)NCCCN4CCOCC4)C3)sc2c1 (centres unmarked),-19.6%
6,O=P(c1ccccc1)(c1ccccc1)c1nc(-c2ccc(Cl)cc2)oc1N1CCOCC1,-74.1%
7,COc1ccc(-c2cc(=O)oc3c(C)c(OC(C)C(=O)Nc4ccc(CN5CCOCC5)cc4)ccc23)cc1 (centres unmarked),-5.78%
8,CCCc1cc(N2CCCC2)n2nc(C)c(-c3ccccc3)c2n1,8.36%
9,CCn1c(Cc2cccs2)nnc1SCC(=O)NC1CC1,-1.49%
10,CCCCN(CCCC)CCNC(=O)CN1C(=O)COc2ccc(S(=O)(=O)N3CCC(C)CC3)cc21,-66.5%
11,Clc1ccc(CSc2nnc(CN3CCOCC3)n2-c2ccccc2)cc1Cl,-74.1%
12,Cc1ccc(CCNC(=O)C2CCCN(c3ncnc4c3nc3n4CCCCC3)C2)cc1 (centres unmarked),-28.7%
13,O=c1c2ccccc2c2ccccc2c(=O)n1CC1CCCO1 (centres unmarked),-14.4%
14,CCNS(=O)(=O)c1ccc(CCC(=O)NCc2ccccc2)cc1,-19.6%
15,CN(C)C=O.Oc1cccc2c(NC(=S)Nc3ccc(OC(F)F)cc3)cccc12,-49.5%
16,COc1ccc2nc(NC(=O)CS(=O)(=O)Cc3ccccc3)sc2c1,23.2%
17,C=CCNC(=O)/C(=C\c1ccc(OC)cc1)NC(=O)c1ccc([N+](=O)[O-])cc1,-77.1%
18,COc1cccc(NC(=O)Nc2cc(C(=O)O)ccc2N2CC3CC(C2)c2cccc(=O)n2C3)c1 (centres unmarked),8.25%
19,CCOC(=O)c1c(C)[nH]c(C)c1C(=O)COC(=O)/C=C/c1cccc(C(F)(F)F)c1,1.35%
20,O=C(Nc1cccc(F)c1)C1CCN(C(=O)Cc2ccccc2)CC1,-7.55%
21,C[n+]1c(-c2ccccc2)cc(-c2ccc(Cl)cc2)cc1-c1ccccc1.[O-][Cl+3]([O-])([O-])[O-],-84.1%
22,CCN1CCN(c2ccc(NC(=O)c3ccco3)cc2Cl)CC1,-4.06%

row,Compound,"hERG current change (%, negative = inhibition) at 10uM"
1,C/C(=N/NC(=O)CNC(=O)c1cccs1)c1ccco1,11.7%
2,COc1ccc(OC)c(S(=O)(=O)Nc2cccc3ccc(O)cc23)c1,6%
3,CN(Cc1cn(C)nc1-c1ccccc1F)CC1CCN(Cc2ccccc2)CC1,-15.6%
4,Cc1ccc(CCNC(=O)C2CCCN(C(=O)N(C)C)C2)cc1 (centres unmarked),8.01%
5,CCOC(=O)Nc1ccccc1C(=O)Nc1cc(C)cc(C)c1,28.9%
6,COc1c([N+](=O)[O-])c(=O)oc2ccccc12,15.4%
7,COc1cccc(CNC(=O)COc2cccc(-n3cnnn3)c2)c1,-18.9%
8,COc1ccccc1N1CCN(C2CCN(C(=O)COc3ccccc3)CC2)CC1,-25.4%
9,Cc1cc(C(=O)CSc2nnc(-c3ccc(Cl)cc3)n2C)c(C)n1CC1CCCO1 (centres unmarked),8.08%
10,NC(=O)CN1CCN(S(=O)(=O)c2ccc(Br)cc2)CC1,22.4%
11,O=C(NCc1ccc(F)cc1)C1CCN(c2cnccn2)CC1,-64.9%
12,Cn1c(C(C#N)/C(=N\S(=O)(=O)c2cccs2)c2ccccc2)nc2ccccc21 (centres unmarked),2.46%
13,O=C(Nc1cccnc1)c1cccnc1Cl,4.09%
14,CC(C)C(=O)Nc1nc2ccc(S(C)(=O)=O)cc2s1,5.14%
15,COC(=O)CSc1nnc(CSc2nc(C)cc(C)n2)n1Cc1ccco1,7.23%
16,Cc1csc(SCC(=O)Nc2cccc(S(=O)(=O)N3CCOCC3)c2)n1,-6.13%
17,CC(C)(C)NC(=O)CN1CCCN(C(=O)c2cccc(S(=O)(=O)N3CCc4ccccc43)c2)CC1,-7.51%
18,COc1ccc(C(CNc2ncnc3sc(C)c(C)c23)N(C)C)cc1 (centres unmarked),-56.4%
19,CCS(=O)(=O)N1CCN(c2ncnc3sc(C)c(C)c23)CC1,-53.7%
20,CCOc1ccccc1C(=O)NC(C(=O)NCc1ccc(F)cc1)C(C)C (centres unmarked),-14.7%
21,O=C(OCc1ccc([N+](=O)[O-])cc1)c1cc([N+](=O)[O-])ccc1N1CCOCC1,-76.1%
22,COc1ccc(/C=C(/NC(=O)c2ccccc2)C(=O)NCCN2CCOCC2)cc1OC,11.6%

row,Compound,"hERG current change (%, negative = inhibition) at 10uM"
1,CS(=O)(=O)O.Cc1cccc(/C=C2/C(=O)/C(=C/c3ccccc3C)C3CCC2N3C)c1 (centres unmarked),6.11%
2,COc1ccc(-c2cc(C(=O)N3CCN(c4cccc(C)c4C)CC3)c3ccccc3n2)cc1OC,22.9%
3,COc1ccc(NC(=O)CCC(=O)c2ccc(C(C)C)cc2)cc1,27.7%
4,C=CCn1c(SCC(=O)N(CC)C2CCS(=O)(=O)C2)nc2cc(C(=O)O)ccc2c1=O (centres unmarked),5.01%
5,O=C(CSc1nc(C(F)(F)F)cc(=O)[nH]1)Nc1nccs1,18.5%
6,O=C(O)c1ccn[nH]1,-0.906%
7,COc1ccc(NC(=S)N(CCCN2CCC(C)CC2)Cc2cccs2)cc1,-68.2%
8,Cc1ccc(CN2CCN(Cc3ccc4cc(F)ccc4n3)CC2CCO)o1 (centres unmarked),-30.6%
9,Cl.O=C(CCCN1CCC(O)(c2cccc(C(F)(F)F)c2)CC1)c1ccc(F)cc1,-75.6%
10,O=C(Nc1ccnn1C1CCN(CC(O)CO)CC1)C1CCCC1 (centres unmarked),11.4%
11,CCC(=O)c1c[nH]c(C(=O)NCCc2ccccn2)c1,3.31%
12,Cc1ccccc1NC(=O)c1ccc(S(=O)(=O)C(F)F)cc1,-27.6%
13,OC(CNCCc1ccc(C(F)(F)F)cc1)COc1cccc2ccccc12 (centres unmarked),-36.5%
14,COc1ccc(C(OCC(O)CNC(C)c2ccccc2)c2ccc(OC)cc2)cc1 (centres unmarked),-52.4%
15,Cc1onc(-c2ccccc2)c1NC(=O)N(CCC#N)Cc1ccccc1,3.65%
16,CCC12CN3CCN(CC(C3)/C1=N/NC(=O)c1ccncc1)C2,21.2%
17,CN(C)c1ccc(/C=N/NC(=O)c2cccc(N3CCCC3=O)c2)cc1,12.7%
18,Cc1cc(C)c2nc(C)cc(Nc3ccc(C(=O)N4CCOCC4)cc3)c2c1,-43.8%
19,O=C(O)c1ccc(-c2ccc(OS(=O)(=O)c3ccccc3F)cc2)cc1,9.84%
20,COc1ccc(CC(=O)N(C)Cc2cccc(OC)c2OC)cc1S(=O)(=O)N1CCOCC1,-5.58%
